Reference: PubChem BioAssay (NCI)
The panel holds about 83,000 compounds, 20% with a hit somewhere; the sample as a whole holds those more often.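 The endpoint reported here, percent growth, reads 100 for growth as untreated, 0 for no net growth and -100 for all cells dead.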 The source made the active and inactive calls. Rule for the calls: active = growth percent below 10; inactive = the rest.

What follows are compounds tested on PC-3 prostate (assay: NCI-60 one-dose screen, 48 h (100 = growth as untreated, 0 = no growth, -100 = all killed)). Settings: 10 µM unless noted.

Row | Structure (SMILES) | growth
1 | CC(C)(C)c1[nH]nc2c1C(c1cc3ccccc3[nH]c1=O)Nc1cc(C(=O)OCc3ccccc3)ccc1N2 (stereo not drawn) | 41.4% (inactive)
2 | COc1ccc2nc(-c3c(-c4ccccc4)nc4ncccn34)[nH]c2c1 | 97.3% (inactive)
3 | O=C1NC(=Nc2ccc(S(=O)(=O)Nc3nccs3)cc2)S/C1=C\c1coc2ccccc2c1=O | 95% (inactive)
4 | CC(C)=CCC[C@](C)(O)[C@H]1CC[C@]2(C)[C@@H]1CC[C@@H]1[C@@]3(C)C/C(=C/c4ccc(Br)cc4)C(=O)C(C)(C)[C@@H]3CC[C@]12C | 70.5% (inactive)
5 | O=c1c2sc3ncc(Br)cc3c2ncn1-c1cccc(Cl)c1 | 81.9% (inactive)
6 | O=Cc1nc2ccccc2[nH]1 | 78.7% (inactive)
7 | CCc1ccc(-c2ccc(Nc3ccccc3)nn2)cc1S(N)(=O)=O | 60.6% (inactive)
8 | COc1ccc(-c2nc3ccccn3c2-c2nc3ccc(Cl)cc3[nH]2)cc1 | 57.5% (inactive)
9 | Cn1cc(-c2nc(-c3c[nH]c4ncccc34)cs2)c2ccccc21 | 80.6% (inactive)
10 | COc1ccc2c(c1)C/C(=C\c1cc(-c3ccc4c(c3)OCO4)n[nH]1)C2=O | 71.6% (inactive)
11 | Nc1ccc(Br)cn1 | 98.9% (inactive)
12 | Cc1nn(-c2ccc(Br)cc2)c2nc3[nH]c(=O)[nH]c(=O)c3nc12 | 111% (inactive)
13 | Cn1cc(-c2csc(-c3cn(C(=O)OC(C)(C)C)c4ccccc34)n2)c2cccnc21 | 48.5% (inactive)
14 | CC(C)(C)c1ccc(OCCCCCCCN2CCNCC2)cc1 | 28.1% (inactive)
15 | Nc1ccc(Cl)cn1 | 90% (inactive)
16 | Cc1ccc(-c2nc([P+](c3ccccc3)(c3ccccc3)c3ccccc3)c(N3CCOCC3)o2)cc1 | -18.8% (active)
17 | c1ccc2[nH]c(-c3cc(-c4ccc5c(c4)OCO5)n[nH]3)nc2c1 | 50.4% (inactive)
18 | Nc1c(C(=O)Nc2cccc(Br)c2)sc2nc3c(cc12)C(=O)CCC3 | 14.3% (inactive)
19 | COc1cccc(NC(=O)c2sc3nc4c(cc3c2N)C(=O)CCC4)c1 | 10.5% (inactive)

Row | Structure (SMILES) | growth
20 | C=C(C)[C@@H]1CC[C@]2(C)[C@H](CC=C3[C@@H]4CC(C)(C)CC[C@]4(C=O)CC[C@]32C)[C@@]1(C)CCCN | 47.5% (inactive)
21 | CC(C)(C)c1cc(-n2c(-c3ccc(Cl)cc3)nc3cc(C(=O)Nc4ccc(Cl)cc4)ccc32)n[nH]1 | 33.7% (inactive)
22 | O=c1c(CNc2ccc(S(=O)(=O)Nc3nccs3)cc2)coc2ccccc12 | 107% (inactive)
23 | COc1cc(-c2cc(-c3nc4ccc(F)cc4[nH]3)[nH]n2)cc(OC)c1OC | -18.1% (active)
24 | O=C1C(Cl)=C(Nc2ccc(S(=O)(=O)c3ccc(NC4=C(Cl)C(=O)c5ccccc5C4=O)cc3)cc2)C(=O)c2ccccc21 | 15.8% (inactive)
25 | Fc1ccc2nc(-c3cc(-c4ccc5c(c4)OCO5)n[nH]3)[nH]c2c1 | 23.3% (inactive)
26 | O=c1c(CNc2ccc(S(=O)(=O)Nc3ncccn3)cc2)coc2ccccc12 | 92.2% (inactive)
27 | COc1ccc(-c2cc(/C=C/C(=O)c3ccc(N)cc3)[nH]n2)cc1 | 26.4% (inactive)
28 | COC(=O)[C@]12CC[C@@H](C(=O)/C=C/c3cccnc3)[C@@H]1[C@H]1CC[C@@H]3[C@@]4(C)C/C(=C/c5cccnc5)C(=O)C(C)(C)[C@@H]4CC[C@@]3(C)[C@]1(C)CC2 | -14.1% (active)
29 | NC1(N)C=CC2=C(C=C1)C1(N)C3=C(C=CC(N)(N)C=C3)N2C2(N)C3=C(C=CC(N)(N)C=C3)N1C1=C2C=CC(N)(N)C=C1 | 72.2% (inactive)
30 | CCCCC(=O)OC1CCCCC1C (stereo not drawn) | 68.1% (inactive)
31 | COc1ccc(/C=C/C(=O)NCCO)cc1 | 91.8% (inactive)
32 | COc1ccc2c(c1)C/C(=C\c1cc(-c3cc(OC)c(OC)c(OC)c3)n[nH]1)C2=O | 56% (inactive)
33 | COc1ccc(NC(=O)c2ccc3c(c2)nc(-c2cc4ccccc4[nH]c2=O)n3-c2cc(C(C)(C)C)[nH]n2)cc1 | 79.1% (inactive)
34 | COc1ccc2nc(-c3cc(-c4cc(OC)c(OC)c(OC)c4)n[nH]3)[nH]c2c1 | -22.8% (active)
35 | Nc1nc2c(c(=O)[nH]1)C(c1ccc3c(c1)OCO3)C=C(C(=O)O)N2 (stereo not drawn) | 113% (inactive)
36 | COc1ccc(-c2cc(/C=C/C(=O)c3ccc(OC)c(OC)c3)[nH]n2)cc1 | 4.36% (active)
37 | COc1cc2c(cc1OC)C(=O)/C(=C/c1cc(-c3ccc4c(c3)OCO4)n[nH]1)C2 | -65.7% (active)
38 | COc1cc(-c2cc(-c3nc4ccccc4[nH]3)[nH]n2)cc(OC)c1OC | 5.47% (active)
